Data on 39 compounds can be found in PubChem BioAssay.

SMILES strings stand for the structures. The source made the active and inactive calls.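 The calls were made as follows, unless noted: active = fluorescence slope higher than the sample average by over 3 SD (cut at about -0.22 in these data, passing the limit was not always enough); inactive = the rest.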

Test system in one assay: not listed separately
Put plainly: endothelial E-selectin expression blockers – imaging, HUVEC, immunofluorescence, MLSMR starter and 10KST1 sets, primary screen (AID 487;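 active = visually confirmed hit in the image check and inhibition above 20%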;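 as to inhibition: signal is fraction of cell area covered by stained E-selectin grains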;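 as to nuclei count: 100% = median nuclei count of all wells on the same plate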). To be noted: HUVEC TNFalpha-induced E-selectin immunofluorescence imaging, at 2 µM; inhibition: stronger effect = higher value; nuclei count: measured here: cell number, toxicity.
Turning to `Cc1cc(C)c(C#N)c(SCC(=O)Nc2ccc(S(=O)(=O)Nc3onc(C)c3C)cc2)n1`, the inhibition (commonly the drop in the measured response relative to a control, in per cent) was -59.1% (inactive) and the nuclei count stood at 122%.

Regarding `CC(C)c1ccc(C(O)c2cnc(C(C)C)n2C)cc1` (configuration not stated), the nuclei count stood at 106% and the inhibition was -93.9% (inactive).

With `CN1CCN(S(=O)(=O)c2ccc(NC(=O)c3ccc(F)cc3)cc2)CC1`, the inhibition was -22.1% (inactive) and the nuclei count was 85%.

For the compound `O=c1c2[nH]c3cccc(Cl)c3c2ncn1CCN1CCCCC1`, the inhibition was -0.5% (inactive) and the nuclei count is 106%.

For the compound `COc1ccc(OC)c(C(=O)CSc2nc3ncccc3[nH]2)c1`, the nuclei count was found to be 99.6% and the inhibition was 52.6% (inactive).

Consider `O=C(CC(CC(=O)c1ccccc1)C(=O)O)c1ccccc1`, for which the nuclei count is 109% and the inhibition is -52.5% (inactive).

`CCOc1ccc2nc(Nc3nc4c(c(=O)[nH]3)CCC4)nc(C)c2c1`: the inhibition was -9.2% (inactive) and the nuclei count amounted to 110%.

Consider `CCOC(=O)Cn1c(S(=O)(=O)Cc2ccccc2)nc2ccccc21`, for which the nuclei count is 127% and the inhibition is -135% (inactive).

Regarding `CC(C)NC(=O)Nc1cccs1`, the nuclei count amounted to 105% and the inhibition is -84.5% (inactive).

As to `CC(C)COC(=O)C1[C@H]2C(=O)N(Cc3cccs3)C[C@]23C=C[C@H]1O3` (some centres not stated), the nuclei count was 127% and the inhibition is -44.8% (inactive).

On to `CN(C)S(=O)(=O)c1ccc(S(=O)(=O)N(Cc2ccco2)Cc2ccccc2Cl)cc1`, for which the inhibition is -58.4% (inactive) and the nuclei count is 99.8%.

With `COc1cccc(N(C(=O)c2ccco2)C(C(=O)NC2CCCC2)c2ccc(N(C)C)cc2)c1` (configuration not stated), the inhibition was 5.4% (inactive) and the nuclei count came out at 77.9%.

Consider `CCOc1ccc(Cn2nnc(C(=O)Nc3ccc(OC)cc3OC)c2N)cc1`, for which the inhibition was -9.7% (inactive) and the nuclei count was 106%.

Turning to `CC(NC(=O)c1ccc2c(c1)OCO2)C(c1cccs1)N1CCOCC1` (configuration not stated), the inhibition was -29.4% (inactive) and the nuclei count was determined as 115%.

Turning to `Cn1c(=N)c(S(=O)(=O)c2ccccc2)cc2c(=O)n3ccccc3nc21`, the nuclei count was found to be 235% and the inhibition is -85.8% (inactive).

In the case of `CCOC(=O)c1c(NC(=O)OC)sc2c1CCC2`, the nuclei count was found to be 125% and the inhibition was -35.7% (inactive).

For the compound `CCn1c(SCC(=O)N2c3ccccc3CCc3ccccc32)nc2c1c(=O)n(C)c(=O)n2C`, the inhibition was -2.5% (inactive) and the nuclei count was 131%.

Turning to `COc1cccc(C(=O)Nc2c(C(N)=O)oc3ccccc23)c1`, the nuclei count is 121% and the inhibition is -34.6% (inactive).

As to `Cc1cc(C(=O)Nc2nnc(C(F)(F)F)s2)no1`, the nuclei count was 106% and the inhibition was -25.5% (inactive).

Take `CC(Oc1ccccc1)C(=O)NC1CCN(Cc2ccccc2)CC1` (configuration not stated): the inhibition was 0.4% (inactive) and the nuclei count was 103%.

As for `COC(=O)[C@H](CCSC)NC(=O)Nc1cc(C)ccc1C`, the nuclei count is 86.5% and the inhibition is -5.7% (inactive).

In the case of `COc1ccc(NC(=O)CC2Oc3ccccc3NC2=O)cc1` (configuration not stated), the inhibition is -48.1% (inactive) and the nuclei count is 122%.

With `Oc1ccc(Nc2nc(-c3ccc(O)cc3)cs2)cc1`, the inhibition is -20.5% (inactive) and the nuclei count came out at 124%.

With `COc1ccc(OC)c(C2CC(=O)NC(SC)=C2C#N)c1` (configuration not stated), the inhibition was -23.1% (inactive) and the nuclei count amounted to 117%.

With `COc1ccccc1CC(NC(C)=O)C(=O)NC1CCN(c2nnnn2-c2ccccc2)CC1` (configuration not stated), the inhibition was -19.7% (inactive) and the nuclei count is 117%.

As for `COc1ccc(-c2nnc(SC(C)C(=O)Nc3nccs3)n2-c2ccccc2)cc1OC` (configuration not stated), the inhibition is -36.4% (inactive) and the nuclei count turned out to be 93.8%.

Take `CC(=O)N1CCN(S(=O)(=O)c2ccc(S(=O)(=O)NCC(C)C)cc2)CC1`: the nuclei count was 110% and the inhibition was -10.2% (inactive).

Regarding `CCCN(CCC)CCNS(=O)(=O)c1ccc2c(c1)oc(=O)n2C`, the inhibition was -106% (inactive) and the nuclei count was 119%.

Take `CCOC(=O)C1=C(C)NC(=O)NC1c1ccc(Br)s1` (configuration not stated): the inhibition is 28.9% (inactive) and the nuclei count worked out at 104%.

On to `COc1ccc(CC(=O)Nc2ccc(OC)c(NC(=O)c3ccco3)c2)cc1`, for which the nuclei count worked out at 146% and the inhibition was -70.8% (inactive).

As for `Nn1c(SCC(=O)Nc2ccc(S(=O)(=O)N3CCCC3)cc2)nnc1C(F)(F)F`, the inhibition is -33.2% (inactive) and the nuclei count amounted to 128%.

As for `O=C1C2C3C=CC(C3=C3CCCCC3)C2C(=O)N1c1ccccc1` (configuration not stated), the nuclei count is 103% and the inhibition is -29.2% (inactive).

Turning to `CCC(=O)Nc1cc(C)c(NC(=O)C23CC4CC(CC(C4)C2)C3)cn1`, the nuclei count was 102% and the inhibition was -11.3% (inactive).

With `O=C(c1ncc[nH]1)c1ccccc1C(=O)N1CCOCC1`, the inhibition is -232% (inactive) and the nuclei count worked out at 116%.

Regarding `CCc1ccc(NC(=O)CS(=O)CC(=O)NC(C)CCc2ccco2)cc1` (configuration not stated), the nuclei count was 116% and the inhibition is -203% (inactive).

For `N#Cc1nc(COc2ccccc2Cl)oc1N1CCCCCC1`, the nuclei count came out at 102% and the inhibition is 17.1% (inactive).

Take `O=C(c1ccco1)N1CCN(c2nc(C(F)(F)F)nc3c2nnn3Cc2ccccc2)CC1`: the nuclei count is 103% and the inhibition was -10.1% (inactive).

With `Cc1ccc2c(c1)-c1c(cnn1CC(=O)NC(C)CCc1ccco1)CO2` (configuration not stated), the nuclei count worked out at 125% and the inhibition was -62.3% (inactive).

As for `CCC1(CC)C(=O)N(C)C(=O)NC1=NCc1ccccc1`, the inhibition was 24.4% (inactive) and the nuclei count was found to be 96.9%.

For the next assay, the target named is Voltage-gated potassium channel subunit beta-2 (Rattus norvegicus) (UniProt P62483). Put plainly: inhibitors of rat Kvbeta2 reductase activity – biochemical, NADPH fluorescence, primary screen (AID 622).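 Also: slope of raw intensity against log time taken from 70 to 1610 s.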 The settings on record: recombinant KvBeta, 4-cyanobenzaldehyde reduction, at 10 µM, stronger effect = higher value.
Voltage-gated potassium channel subunit beta-2 (Rattus norvegicus), sequence (P62483 whole entry, looked up): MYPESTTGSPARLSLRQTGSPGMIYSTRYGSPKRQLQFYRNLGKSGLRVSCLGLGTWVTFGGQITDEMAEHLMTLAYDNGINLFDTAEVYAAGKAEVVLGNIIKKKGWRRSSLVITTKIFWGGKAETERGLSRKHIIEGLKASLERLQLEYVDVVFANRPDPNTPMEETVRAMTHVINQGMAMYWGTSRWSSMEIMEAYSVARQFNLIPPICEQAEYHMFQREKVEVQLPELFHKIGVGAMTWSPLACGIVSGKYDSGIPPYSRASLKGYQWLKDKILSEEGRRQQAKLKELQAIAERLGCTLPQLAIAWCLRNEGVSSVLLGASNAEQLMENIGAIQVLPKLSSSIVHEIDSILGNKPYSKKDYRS
As for `Cc1cc(C)c(C#N)c(SCC(=O)Nc2ccc(S(=O)(=O)Nc3onc(C)c3C)cc2)n1`, the fluorescence slope is -0.448 (inactive).

Consider `CC(C)c1ccc(C(O)c2cnc(C(C)C)n2C)cc1` (configuration not stated), for which the fluorescence slope is -0.552 (inactive).

Consider `CN1CCN(S(=O)(=O)c2ccc(NC(=O)c3ccc(F)cc3)cc2)CC1`, for which the fluorescence slope was -0.424 (inactive).

With `O=c1c2[nH]c3cccc(Cl)c3c2ncn1CCN1CCCCC1`, the fluorescence slope was -0.618 (inactive).

Take `COc1ccc(OC)c(C(=O)CSc2nc3ncccc3[nH]2)c1`: the fluorescence slope is -0.488 (inactive).

Turning to `O=C(CC(CC(=O)c1ccccc1)C(=O)O)c1ccccc1`, the fluorescence slope is -0.525 (inactive).

Take `CCOc1ccc2nc(Nc3nc4c(c(=O)[nH]3)CCC4)nc(C)c2c1`: the fluorescence slope was -0.429 (inactive).

Consider `CCOC(=O)Cn1c(S(=O)(=O)Cc2ccccc2)nc2ccccc21`, for which the fluorescence slope was -0.579 (inactive).

As to `CC(C)NC(=O)Nc1cccs1`, the fluorescence slope was -0.507 (inactive).

In the case of `CC(C)COC(=O)C1[C@H]2C(=O)N(Cc3cccs3)C[C@]23C=C[C@H]1O3` (some centres not stated), the fluorescence slope was -0.393 (inactive).

In the case of `CN(C)S(=O)(=O)c1ccc(S(=O)(=O)N(Cc2ccco2)Cc2ccccc2Cl)cc1`, the fluorescence slope was -0.523 (inactive).

As to `COc1cccc(N(C(=O)c2ccco2)C(C(=O)NC2CCCC2)c2ccc(N(C)C)cc2)c1` (configuration not stated), the fluorescence slope is -0.44 (inactive).

For `CCOc1ccc(Cn2nnc(C(=O)Nc3ccc(OC)cc3OC)c2N)cc1`, the fluorescence slope is -0.49 (inactive).

Regarding `CC(NC(=O)c1ccc2c(c1)OCO2)C(c1cccs1)N1CCOCC1` (configuration not stated), the fluorescence slope is -0.618 (inactive).

As to `Cn1c(=N)c(S(=O)(=O)c2ccccc2)cc2c(=O)n3ccccc3nc21`, the fluorescence slope was -0.517 (inactive).

Take `CCOC(=O)c1c(NC(=O)OC)sc2c1CCC2`: the fluorescence slope was -0.535 (inactive).

For `CCn1c(SCC(=O)N2c3ccccc3CCc3ccccc32)nc2c1c(=O)n(C)c(=O)n2C`, the fluorescence slope is -0.516 (inactive).

In the case of `COc1cccc(C(=O)Nc2c(C(N)=O)oc3ccccc23)c1`, the fluorescence slope was -0.545 (inactive).

Take `Cc1cc(C(=O)Nc2nnc(C(F)(F)F)s2)no1`: the fluorescence slope is -0.447 (inactive).

Regarding `CC(Oc1ccccc1)C(=O)NC1CCN(Cc2ccccc2)CC1` (configuration not stated), the fluorescence slope is -0.418 (inactive).

For the compound `COC(=O)[C@H](CCSC)NC(=O)Nc1cc(C)ccc1C`, the fluorescence slope was -0.616 (inactive).

Consider `COc1ccc(NC(=O)CC2Oc3ccccc3NC2=O)cc1` (configuration not stated), for which the fluorescence slope was -0.556 (inactive).

With `Oc1ccc(Nc2nc(-c3ccc(O)cc3)cs2)cc1`, the fluorescence slope was -0.429 (inactive).

Turning to `COc1ccc(OC)c(C2CC(=O)NC(SC)=C2C#N)c1` (configuration not stated), the fluorescence slope is -0.529 (inactive).

For the compound `COc1ccccc1CC(NC(C)=O)C(=O)NC1CCN(c2nnnn2-c2ccccc2)CC1` (configuration not stated), the fluorescence slope was -0.624 (inactive).

For `COc1ccc(-c2nnc(SC(C)C(=O)Nc3nccs3)n2-c2ccccc2)cc1OC` (configuration not stated), the fluorescence slope was -0.496 (inactive).

With `CC(=O)N1CCN(S(=O)(=O)c2ccc(S(=O)(=O)NCC(C)C)cc2)CC1`, the fluorescence slope is -0.399 (inactive).

Consider `CCCN(CCC)CCNS(=O)(=O)c1ccc2c(c1)oc(=O)n2C`, for which the fluorescence slope was -0.427 (inactive).

With `CCOC(=O)C1=C(C)NC(=O)NC1c1ccc(Br)s1` (configuration not stated), the fluorescence slope is -0.502 (inactive).

For the compound `COc1ccc(CC(=O)Nc2ccc(OC)c(NC(=O)c3ccco3)c2)cc1`, the fluorescence slope was -0.417 (inactive).

As for `Nn1c(SCC(=O)Nc2ccc(S(=O)(=O)N3CCCC3)cc2)nnc1C(F)(F)F`, the fluorescence slope was -0.504 (inactive).

Consider `O=C1C2C3C=CC(C3=C3CCCCC3)C2C(=O)N1c1ccccc1` (configuration not stated), for which the fluorescence slope is -0.61 (inactive).

Take `CCC(=O)Nc1cc(C)c(NC(=O)C23CC4CC(CC(C4)C2)C3)cn1`: the fluorescence slope is -0.479 (inactive).

As to `O=C(c1ncc[nH]1)c1ccccc1C(=O)N1CCOCC1`, the fluorescence slope is -0.515 (inactive).

Turning to `CCc1ccc(NC(=O)CS(=O)CC(=O)NC(C)CCc2ccco2)cc1` (configuration not stated), the fluorescence slope is -0.484 (inactive).

Take `N#Cc1nc(COc2ccccc2Cl)oc1N1CCCCCC1`: the fluorescence slope is -0.431 (inactive).

Take `O=C(c1ccco1)N1CCN(c2nc(C(F)(F)F)nc3c2nnn3Cc2ccccc2)CC1`: the fluorescence slope is -0.484 (inactive).

Take `Cc1ccc2c(c1)-c1c(cnn1CC(=O)NC(C)CCc1ccco1)CO2` (configuration not stated): the fluorescence slope was -0.577 (inactive).

Regarding `CCC1(CC)C(=O)N(C)C(=O)NC1=NCc1ccccc1`, the fluorescence slope is -0.334 (inactive).
